Calls of active or inactive are those of the source. Where a call stands in place of a potency, no number is given. Unless noted, calls come from the whole dose curve.
Columns and labels:
[1] = qHTS assay to identify small molecule antagonists of the thyroid receptor (TR) signaling pathway (AID 743065; active = well fitted curve in the direction sought with a large enough effect in the repeat runs; inconclusive = weak or mixed curves; inactive = no such curve, though single readings can be large; an effect the other way counts as inactive or inconclusive; note: nearly all actives have a fitted effect of over 55% in size; note: potency is the fitted concentration of half-maximal effect)
Method in brief: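 GH3.TRE-Luc rat pituitary cells carrying two TR response elements driving luciferase were plated for 4 h, given compound plus 1 nM T3 (final), and incubated 23.5 h at 37 C. ONE-Glo luminescence measured reporter inhibition; CellTiter-Fluor fluorescence tracked cytotoxicity.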

[2] = tested on: thyroid hormone receptor (rat, GH3 cells); assay: qHTS assay to identify small molecule agonists of the thyroid receptor (TR) signaling pathway (AID 743066)
[3] = biological target: Estrogen receptor (Homo sapiens) (UniProt P03372); assay: qHTS assay to identify small molecule antagonists of the estrogen receptor alpha (ER-alpha) signaling pathway (AID 743069; active = well fitted curve in the direction sought with a large enough effect in the signal ratio in the repeat runs, not every such curve was filed as active; inconclusive = weak or mixed curves, or effect the other way; inactive = no such curve, though single readings can be large or run the other way; the % refers to the signal ratio; note: potency is the fitted concentration of half-maximal effect)
Method in brief: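 Screening used a UAS-driven beta-lactamase reporter integrated into HEK293 cells expressing ER-alpha, stimulated with 17beta-estradiol alongside test compounds over 18 hr at 37C; signal came from LiveBLAzer B/G FRET fluorescence.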

[4] = qHTS assay to identify small molecule antagonists of the estrogen receptor alpha (ER-alpha) signaling pathway - cell viability counter screen (AID 743074); note: nearly all actives have a fitted effect of over 45% in size
[5] = biological target: Estrogen receptor (Homo sapiens) (UniProt P03372); assay: qHTS assay to identify small molecule agonists of the estrogen receptor alpha (ER-alpha) signaling pathway (AID 743075); note: potency is the fitted concentration of half-maximal effect
[6] = biological target: Estrogen receptor (Homo sapiens) (UniProt P03372); assay: qHTS assay to identify small molecule agonists of the estrogen receptor alpha (ER-alpha) signaling pathway using the BG1 cell line (AID 743079; active = well fitted curve in the direction sought with a large enough effect in the repeat runs; inconclusive = weak or mixed curves; inactive = no such curve, though single readings can be large; an effect the other way counts as inactive or inconclusive; note: nearly all actives have a fitted effect of over 20% in size; note: potency is the fitted concentration of half-maximal effect)
[7] = qHTS assay to identify small molecule antagonists of the estrogen receptor alpha (ER-alpha) signaling pathway using the BG1 cell line (AID 743080);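 note: BG1 cells stimulated with 17beta-estradiol alongside compound; nearly all actives have a fitted effect of over 25% in size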; note: potency is the fitted concentration of half-maximal effect
Method in brief: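 BG1-Luc-4E2 cells (endogenous full-length ER-alpha, 4xERE luciferase) hormone-starved 5 days in charcoal-stripped FBS, plated 4,000/well for 24 h, then compound plus 17beta-estradiol for 21.5 h at 37 C; ONE-Glo luminescence read.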

[8] = qHTS assay to identify small molecule antagonists of the estrogen receptor alpha (ER-alpha) signaling pathway using the BG1 cell line - cell viability counter screen (AID 743081; active = well fitted curve in the direction sought with a large enough effect in the repeat runs; inconclusive = weak or mixed curves; inactive = no such curve, though single readings can be large; an effect the other way counts as inactive or inconclusive;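 note: compound given together with 17beta-estradiol as the ER stimulus; nearly all actives have a fitted effect of over 45% in size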; note: potency is the fitted concentration of half-maximal effect)
Aromatase (Homo sapiens) = Aromatase (Homo sapiens) (UniProt P11511); assay: qHTS assay to identify aromatase inhibitors (AID 743083; active = well fitted curve in the direction sought with a large enough effect in the repeat runs; inconclusive = weak or mixed curves; inactive = no such curve, though single readings can be large; an effect the other way counts as inactive or inconclusive; note: nearly all actives have a fitted effect of over 55% in size; note: potency is the fitted concentration of half-maximal effect)
Chain of Aromatase (Homo sapiens) (P11511 whole entry, looked up): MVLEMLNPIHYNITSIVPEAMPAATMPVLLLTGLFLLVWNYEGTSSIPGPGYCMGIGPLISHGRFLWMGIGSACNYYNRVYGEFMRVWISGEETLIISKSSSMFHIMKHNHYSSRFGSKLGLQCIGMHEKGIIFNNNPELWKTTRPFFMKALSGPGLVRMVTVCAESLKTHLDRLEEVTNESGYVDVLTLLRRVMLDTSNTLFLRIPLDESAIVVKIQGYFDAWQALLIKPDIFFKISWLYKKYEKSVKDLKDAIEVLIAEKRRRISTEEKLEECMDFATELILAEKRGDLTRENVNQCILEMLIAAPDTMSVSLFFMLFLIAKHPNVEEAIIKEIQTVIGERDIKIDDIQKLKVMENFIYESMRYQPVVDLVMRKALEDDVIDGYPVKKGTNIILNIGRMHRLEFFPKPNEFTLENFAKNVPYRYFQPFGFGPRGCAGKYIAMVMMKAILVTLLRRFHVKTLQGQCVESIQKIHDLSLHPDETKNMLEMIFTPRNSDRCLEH

Chain of Estrogen receptor (Homo sapiens) (P03372 whole entry, looked up): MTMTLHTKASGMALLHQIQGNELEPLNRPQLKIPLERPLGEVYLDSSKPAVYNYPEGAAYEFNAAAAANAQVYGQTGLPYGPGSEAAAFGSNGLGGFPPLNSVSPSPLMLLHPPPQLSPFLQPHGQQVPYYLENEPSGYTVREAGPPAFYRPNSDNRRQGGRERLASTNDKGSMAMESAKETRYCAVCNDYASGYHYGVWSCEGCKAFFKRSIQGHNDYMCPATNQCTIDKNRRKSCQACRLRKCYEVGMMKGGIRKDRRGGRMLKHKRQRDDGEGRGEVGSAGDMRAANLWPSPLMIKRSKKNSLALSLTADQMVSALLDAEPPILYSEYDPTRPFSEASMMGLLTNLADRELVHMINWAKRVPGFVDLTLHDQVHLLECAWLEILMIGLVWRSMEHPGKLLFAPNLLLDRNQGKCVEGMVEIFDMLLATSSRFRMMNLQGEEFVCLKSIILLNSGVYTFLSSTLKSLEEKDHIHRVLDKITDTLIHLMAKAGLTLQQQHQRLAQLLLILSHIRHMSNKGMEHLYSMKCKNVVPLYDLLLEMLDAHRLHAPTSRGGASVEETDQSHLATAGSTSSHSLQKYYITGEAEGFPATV

| Structure (SMILES) | Potency [1] | Potency [2] | Potency [3] | outcome [4] | Potency [5] | Potency [6] | Potency [7] | Potency [8] | Potency (Aromatase (Homo sapiens)) |
| --- | --- | --- | --- | --- | --- | --- | --- | --- | --- |
| C=CCCCCCC | inactive | inactive | inactive | inactive | inactive | inactive | inactive | inactive | inactive |
| O=C(O)/C=C/c1cnc[nH]1 | inactive | inactive | – | inactive | – | – | – | inactive | inactive |
| Cc1ncsc1CCO | inactive | inactive | inactive | inactive | inactive | inactive | inactive | inactive | inactive |
| CN(c1nccc(=O)[nH]1)C1CCN(c2nc3ccccc3n2Cc2ccc(F)cc2)CC1 | inactive | inactive | – | inactive | inactive | – | inactive | inactive | inactive |
| CC(C)(C)c1ccc(S)cc1 | inactive | inactive | – | inactive | inactive | – | – | inactive | inactive |
| N#Cc1cc2ccccc2c2ccccc12 | inactive | inactive | – | inactive | inactive | inactive | inactive | inactive | inactive |
| O=C(O)Cn1c(C(=O)Nc2nc(-c3ccccc3Cl)cs2)cc2ccccc21 | 26.6 µM (active) | inactive | inactive | – | inactive | inactive | inactive | inactive | inactive |
| CCCOc1ccc2nc(NC(=O)OC)[nH]c2c1 | 0.422 µM (active) | inactive | inactive | inactive | – | inactive | inactive | inactive | inactive |
| CC(C)CCCC(C)CCO (stereo not drawn) | inactive | inactive | inactive | inactive | inactive | – | inactive | inactive | inactive |
| CCCCOCCOCCOCCOCCO | inactive | inactive | inactive | inactive | inactive | – | inactive | inactive | inactive |
| CCCCCCCC/C=C\CCCCCCCC(N)=O | inactive | inactive | – | inactive | – | – | – | inactive | inactive |
| O=C(C(=O)c1ccc(Br)cc1)c1ccc(Br)cc1 | inactive | inactive | inactive | inactive | inactive | inactive | inactive | inactive | inactive |
| CCCc1ccccc1 | inactive | inactive | inactive | inactive | inactive | inactive | inactive | inactive | inactive |
| CC/C(=C\C(=N/O)C(N)=O)C(C)[N+](=O)[O-] (stereo not drawn) | inactive | inactive | – | inactive | inactive | inactive | inactive | inactive | inactive |
| O=C(Cl)c1c(Cl)cccc1Cl | inactive | inactive | inactive | inactive | inactive | inactive | inactive | inactive | inactive |
| NCCCOCCOCCOCCCN | inactive | inactive | inactive | inactive | inactive | inactive | inactive | inactive | inactive |
| CCCCCCCCCC(=O)OCC | inactive | inactive | inactive | – | inactive | – | inactive | inactive | inactive |
| Oc1ccc(Sc2ccc(O)cc2)cc1 | 51 µM (active) | inactive | – | inactive | 18.2 µM [inconclusive] (active) | 0.51 µM (active) | inactive | inactive | inactive |
| Nc1nc(N)c2nc(CNc3ccc(C(=O)N[C@@H](CCC(=O)O)C(=O)O)cc3)cnc2n1 | 0.0571 µM (active) | inactive | inactive | inactive | inactive | inactive | inactive | inactive | inactive |
| Cc1cccc(OCCOc2cccc(C)c2)c1 | – | – | inactive | inactive | inactive | – | – | inactive | inactive |

| Structure (SMILES) | Potency [1] | Potency [2] | Potency [3] | outcome [4] | Potency [5] | Potency [6] | Potency [7] | Potency [8] | Potency (Aromatase (Homo sapiens)) |
| --- | --- | --- | --- | --- | --- | --- | --- | --- | --- |
| O=[N+]([O-])c1cc[n+]([O-])cc1 | – | inactive | – | inactive | inactive | – | – | inactive | – |
| O=S(=O)(O)c1ccc(O)c2ncccc12 | – | inactive | inactive | inactive | inactive | inactive | inactive | – | inactive |
| CC(=O)O[C@H]1C[C@@H]2CC[C@@H]3[C@H](CC[C@@]4(C)[C@H]3C[C@H]([N+]3(C)CCCCC3)[C@@H]4OC(C)=O)[C@@]2(C)C[C@@H]1N1CCCCC1 | – | – | inactive | inactive | inactive | 33.5 µM (active) | inactive | inactive | inactive |
| CCCCCOC(=O)COc1cc(N2C(=O)C3=C(CCCC3)C2=O)c(F)cc1Cl | – | inactive | inactive | inactive | inactive | inactive | inactive | inactive | inactive |
| CN1CCC(=C2c3ccccc3CCc3sccc32)CC1 | 26.6 µM (active) | – | inactive | inactive | inactive | – | inactive | inactive | inactive |
| CCOc1ccc2[nH]cc(C(=O)NCc3ccccc3)c(=O)c2n1 | – | inactive | inactive | inactive | inactive | – | – | inactive | 61.1 µM (active) |
| C[Si](C)O[Si](C)(C)O[Si](C)(C)O[Si](C)C | inactive | – | inactive | inactive | inactive | inactive | inactive | inactive | inactive |
| CN1CCC(=C2c3ccccc3C=Cc3ccccc32)CC1 | 16.8 µM (active) | inactive | – | – | inactive | inactive | – | inactive | inactive |
| CC(Cc1cccc(C(F)(F)F)c1)NCCOC(=O)c1ccccc1 (stereo not drawn) | – | – | – | inactive | – | – | – | inactive | 29.8 µM (active) |
| C#CCOC(=O)[C@@H](C)Oc1ccc(Oc2ncc(Cl)cc2F)cc1 | – | – | – | inactive | inactive | inactive | inactive | inactive | inactive |
| CC(C)(C)c1cc(CO)cc(C(C)(C)C)c1O | 62.3 µM (active) | inactive | – | – | inactive | – | 69.9 µM (active) | inactive | – |
| CCCCOC(=O)c1ccccc1C(=O)OCC(CC)CCCC (stereo not drawn) | inactive | inactive | – | – | inactive | inactive | inactive | inactive | inactive |
| C=CC(C)(CCC=C(C)C)OC(=O)c1ccccc1 (stereo not drawn) | – | inactive | – | inactive | – | – | – | inactive | – |
| CCCCC(CC)COCCCN (stereo not drawn) | – | inactive | inactive | inactive | inactive | – | inactive | inactive | inactive |
| COc1ccc(C(C)=O)cc1 | inactive | inactive | – | – | inactive | 44.6 µM (active) | inactive | inactive | inactive |
| c1ccc(-c2nc[nH]c2-c2ccccc2)cc1 | – | inactive | – | inactive | – | – | – | inactive | inactive |
| CNCC[C@@H](Oc1ccccc1C)c1ccccc1 | 23.7 µM (active) | – | inactive | inactive | inactive | inactive | inactive | inactive | inactive |
| CCc1nn(C2CCCCC2)c2cc(C3(C#N)CCC(C(=O)O)CC3)ccc12 (stereo not drawn) | 61.1 µM (active) | – | 13.8 µM [inconclusive] (active) | inactive | – | inactive | inactive | inactive | 38.6 µM (active) |
| NC(N)=NN=C(/C=C/c1ccc([N+](=O)[O-])o1)/C=C/c1ccc([N+](=O)[O-])o1 | 1.5 µM (active) | – | – | inactive | 4.77 µM [activator] (active) | – | – | 23.7 µM (active) | 7.5 µM (active) |
| CC(C)NCC(O)c1cc(O)cc(O)c1 (stereo not drawn) | – | – | – | inactive | – | – | inactive | inactive | inactive |

| Structure (SMILES) | Potency [1] | Potency [2] | Potency [3] | outcome [4] | Potency [5] | Potency [6] | Potency [7] | Potency [8] | Potency (Aromatase (Homo sapiens)) |
| --- | --- | --- | --- | --- | --- | --- | --- | --- | --- |
| Cc1cccc(Oc2ccccc2)c1 | – | inactive | inactive | inactive | inactive | inactive | inactive | inactive | – |
| O=C(O)Cc1cc(I)c(Oc2ccc(O)c(I)c2)c(I)c1 | – | – | – | inactive | – | – | – | inactive | inactive |
| Cc1ccc2c(ccc3ccccc32)c1 | – | – | – | inactive | inactive | – | – | inactive | inactive |
| CCN1CCC[C@H]1CNC(=O)c1c(OC)ccc(Br)c1OC | – | – | inactive | inactive | inactive | inactive | inactive | inactive | inactive |
| Oc1ccc(Cc2ccccc2)cc1 | – | inactive | – | inactive | – | – | – | inactive | – |
| COc1ccc2[nH]c(S(=O)Cc3ncc(C)c(OC)c3C)nc2n1 (stereo not drawn) | – | inactive | inactive | inactive | – | inactive | inactive | inactive | inactive |
| CCN(CC)CCOc1ccc2c(c1)C(=O)c1cc(OCCN(CC)CC)ccc1-2 | – | inactive | – | inactive | – | – | – | – | inactive |
| CN(C)CC[C@@H](c1ccc(Br)cc1)c1ccccn1 | – | – | inactive | inactive | inactive | inactive | inactive | inactive | – |
| CCOc1ccc(NC(=O)CC(C)=O)cc1 | – | – | – | inactive | – | – | – | inactive | inactive |
| CCN(CC)C(C)CN1c2ccccc2Sc2ccccc21 (stereo not drawn) | – | – | inactive | inactive | inactive | inactive | inactive | inactive | inactive |
| CCCC(C)C | – | – | inactive | inactive | inactive | inactive | inactive | inactive | inactive |
| O=C1[C@H](CC[C@H](O)c2ccc(F)cc2)[C@@H](c2ccc(O)cc2)N1c1ccc(F)cc1 | – | inactive | inactive | inactive | inactive | inactive | inactive | inactive | inactive |
| O=S1(=O)N=C(O)c2ccccc21 | – | – | – | inactive | – | – | – | inactive | inactive |
| Cc1cc(CC(=O)O)c(C)n1-c1ccc(Cl)cc1 | – | inactive | – | inactive | – | – | – | inactive | inactive |
| CC(=O)c1c(C)c([N+](=O)[O-])c(C(C)(C)C)c([N+](=O)[O-])c1C | – | inactive | – | inactive | – | – | – | inactive | inactive |
| COc1cc(C(C)(C)C)c(O)c(C(C)(C)C)c1 | – | inactive | – | inactive | – | – | – | inactive | – |
| CCCCc1cc2ccccc2c(OCCN(C)C)n1 | 9.02 µM (active) | inactive | – | inactive | – | – | – | – | inactive |
| CN1CCC(OC(c2ccccc2)c2ccccc2)CC1 | – | inactive | inactive | inactive | inactive | – | inactive | inactive | inactive |
